Compound activity (PubChem BioAssay)
Tau fluor counter = Counterscreen qHTS for Inhibitors of Tau Fibril Formation, Fluorescence Polarization. tau K18 P301L Alexa594 fluorescence, heparin fibrillization. Potency, µM (top dose mostly 57.7 µM), for inactives: at the top dose activity change, negative = decrease. 0.93% of 280,000 active; also: % is scaled to controls: 0 for no effect and ±100 for the full control effect; nearly all actives have a fitted effect of over 55% in size
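Human tau K18 P301L (15 uM unlabeled, 0.24 uM Alexa 594-labeled) in 100 mM sodium acetate pH 7 with 20 uM heparin, 6 hr at 37 C. ThT 30 uM added, 1 hr ambient; Alexa 594 FP and total fluorescence read at 555/632 nm.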
HTT ATP protect = qHTS Multiplex Assay to Identify Dual Action Probes in a Cell Model of Huntington: Cytoprotection (ATP); PC12 HTT-Q103 induced, cytoprotection, ATP luminescence, 40 h; Potency, µM (highest dose often 56.4 µM), for the others: cytoprotection (ATP increase), hits mostly activators; 0.14% of 230,000 active; AID 1471, 2008; also: % of control where 0% means no effect; nearly all actives have a fitted effect of over 45% in size
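Compounds added alongside 100 nM tebufenozide, which induces toxic Q103 huntingtin exon 1-GFP in stable PC12 cells; surviving cells quantified by luminescent ATP measurement. Medium: phenol red-free DMEM, 5% equine and 5% calf serum.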
Tau ThT inhib = qHTS for Inhibitors of Tau Fibril Formation, Thioflavin T Binding; Microtubule-associated protein tau (Homo sapiens), P10636; recombinant tau K18 P301L (four-repeat tau fragment), heparin-induced fibrillization, ThT fluorescence; Potency, µM (titrated, usually from 57.4 µM), for the others: at the top dose activity, negative = inhibition, most hits filed as inhibitors; 2.1% of 270,000 active; AID 1460, 2008; also: % is scaled to controls: 0 for no effect and ±100 for the full control effect; nearly all actives have a fitted effect of over 55% in size
Target sequence (P10636 561-689 P618L limits assumed): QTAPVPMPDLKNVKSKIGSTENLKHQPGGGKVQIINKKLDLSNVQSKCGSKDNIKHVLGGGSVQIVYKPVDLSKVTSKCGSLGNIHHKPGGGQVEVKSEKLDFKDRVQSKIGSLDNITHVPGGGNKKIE
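In this qHTS, human K18 P301L tau is incubated with compound and heparin for 6 hr at 37 C, and Thioflavin T fluorescence then reports fibril load.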
HTT aggregate = qHTS Multiplex Assay to Identify Dual Action Probes in a Cell Model of Huntington: Aggregate Formation (GFP); Potency, µM (series often up to 46.1 µM), for the others: top-dose activity change, negative = inhibition, hits mostly inhibitors; 1.1% of 220,000 active; PC12 HttQ103-GFP aggregates, Acumen cytometry, 40 h; also: % is scaled to controls: 0 for no effect and ±100 for the full control effect; nearly all actives have a fitted effect of over 60% in size
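Inducible Q103 Huntingtin exon 1–GFP PC12 line, 1500 cells/well in phenol red free DMEM with 5% equine and 5% calf serum. Tebufenozide 100 nM induced expression; compounds titrated; aggregates quantified by cytometry.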
Tau FP inhib = qHTS for Inhibitors of Tau Fibril Formation, Fluorescence Polarization | K18 P301L tau heparin fibrillization, Alexa594 FP, 6 h | 0.39% of 280,000 active | Potency, µM (series often up to 57.7 µM), for the others: at the highest dose activity, negative = inhibition, most hits filed as inhibitors | Microtubule-associated protein tau (Homo sapiens), P10636; also: % is scaled to controls: 0 for no effect and ±100 for the full control effect; nearly all actives have a fitted effect of over 55% in size
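K18 P301L tau (15 uM unlabeled/0.24 uM Alexa 594-labeled, final) + compound + heparin 20 uM final; 100 mM NaOAc pH 7; 6 hr 37 C; ThT 30 uM final added, 1 hr RT; FP ex 555/em 632 nm.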
Active calls of the source: *; u = inconclusive; x = no result shown; [ ] = another dose, or the depositor's remark. An excerpt weighted towards active compounds, which were near 3.7% of everything screened. Calls follow the shape of the dose curve; as a rule, active = well fitted curve in the direction sought with a large enough effect; inconclusive = small, poorly fitted or top-dose-only effect, or another doubt; inactive = no such curve, though single readings can be large; an effect the other way counts as inactive or inconclusive. Potency is read from the fitted curve at half-maximal effect.

SMILES | Tau fluor counter | HTT ATP protect | Tau ThT inhib | HTT aggregate | Tau FP inhib
Cc1ccccc1NC(=O)c1sc2nc(-c3ccncc3)ccc2c1N | 10µM*[quencher] | x | 5µM* | x | 13%
CC(=O)Nc1ccc(N=Cc2nc(-c3ccc(C)cc3)oc2O)cc1 | u | 5%[10 µM] | 4.5µM* | 20% | 1%
COc1cc(/C=C2/SC(=NCc3ccccc3)N(Cc3ccccc3)C2=O)ccc1O | 10µM*[quencher] | -22% | u | -13% | -3%
Cc1ccc(C(=O)c2c(C)oc3c2C(=O)C(=O)c2ccccc2-3)cc1 | -27% | -111% | 3.5µM* | u | u
CCc1ccc(NC(=O)Nc2ccc3c(c2)N(C)C(=O)CS3)cc1 | 18µM*[quencher] | 10% | -18% | u | u
COC(=O)[C@@H]1CC2=CC(=O)CC[C@]2(C)[C@@]23O[C@@H]2C[C@@]2(C)[C@H](CC[C@@]24CCC(=O)O4)[C@@H]13 | 2% | u | -2% | x | 2%
CCOc1ccc(C(=O)N2CCc3cc(OC)c(OC)cc3C2COc2ccc3c(C)cc(=O)oc3c2)cc1OCC (stereo not given) | -12% | x | -7% | x | -4%
CC(/C=C1\SC(=S)N(NC(=O)c2ccncc2)C1=O)=C\c1ccccc1 | u | 9%[10 µM] | 10µM* | 15%[9.22 µM] | -13%
Cc1ccn2c(NCc3ccccc3)c(-c3cccs3)nc2c1 | u | x | u | x | 6%
Cc1ccc(NC(=O)C2CCCN2S(=O)(=O)c2ccc3nc(-c4ccccc4)[nH]c3c2)cc1F (stereo not given) | 28µM*[quencher] | x | -11% | x | u
CCOC(=O)c1ccc(NC(=S)N2CCSC2c2ccc(OC)cc2)cc1 (stereo not given) | u | 15%[10 µM] | u | 16% | 25µM*
O=C(OCc1cc(=O)n2nc(-c3cccs3)sc2n1)c1ccc(Cl)cc1 | 1% | x | u | x | 2%
N#CC(C#N)=Cc1ccc(-c2ccc(S(=O)(=O)N=C(N)N)cc2)o1 | u | -13%[10 µM] | 20µM* | u | 8%
COc1cccc(OCCn2cc(/C=N/NC(=O)c3ccncc3)c3ccccc32)c1 | 14µM*[quencher] | x | u | 6% | 10%
Cc1cccc(NC(=O)c2c(C)cc(C)nc2SCC(=O)Nc2c(C)cc(C)cc2C)c1 | -1% | x | 3% | x | -6%
N#Cc1ccc(N=c2ssnc2Cl)cc1 | -17% | -80% | 20µM* | 4% | u
N=C1/C(=C\c2coc3ccccc3c2=O)C(=O)N=C2SC(c3ccncc3)=NN12 | -24% | 20%[10 µM] | 13µM* | -5%[9.22 µM] | u
CCN(CC)C(=O)c1sc(NC(=O)c2ccc(C)c([N+](=O)[O-])c2)c(C#N)c1C | -13% | -45% | -5% | 13µM* | -6%
Cc1coc2cc3oc(=O)c(CC(=O)NCc4ccccc4)c(C)c3cc12 | 1% | x | 6% | x | -4%
Cc1[nH]n(-c2ccccc2)c(=O)c1N=Nc1ccccc1 | -6% | x | u | x | 2%
Cc1cc(C)c(/C=C2/C(=O)Nc3ccccc32)[nH]1 | x | 28%[1.9 µM] | x | x | x
COc1ccc2cc3c(N)nn(C(=O)c4ccc(F)cc4)c3nc2c1 | -13% | -10%[10 µM] | x | 2.8µM* | -4%
CCOC(=O)CCN1C(=O)[C@@H]2[C@H]3C(=CC[C@H]2C1=O)C(=O)[C@H]1O[C@H]1[C@H]3O | -24%[11.6 µM] | -2%[10 µM] | 4µM* | x | u
COc1ccc(CNc2nc(-c3ccccc3OC)nc3ccccc23)c(OC)c1 | -30% | -75% | u | x | u
Cc1ccc(NC(=O)c2ccc(COc3ccccc3Cl)o2)cc1 | -20% | x | -12% | x | -8%
SMILES | Tau fluor counter | HTT ATP protect | Tau ThT inhib | HTT aggregate | Tau FP inhib
COc1cccc(N(C(=O)CCl)C(C(=O)NCCc2ccccc2)c2cccs2)c1 (stereo not given) | -15% | -63%[10 µM] | -14% | 22µM* | 12%
Cc1[nH][nH]c(=O)c1C(c1c(C)[nH][nH]c1=O)c1cn(Cc2ccc(F)cc2)c2ccccc12 | -25% | x | 8.9µM* | 25% | u
COc1ccc2oc(-c3cccc(NC(=O)c4cc([N+](=O)[O-])ccc4N4CCOCC4)c3)nc2c1 | u | x | u | x | -15%
O=C(Cn1c(=O)n(Cc2nc(-c3ccccc3)no2)c(=O)c2cc3c(cc21)OCO3)Nc1ccc(Cl)cc1 | -11% | x | 24% | x | 20µM*
O=[N+]([O-])c1ccc(CSCc2ccc(Cl)cc2)cc1 | x | 4%[10 µM] | x | x | x
O=C(N[C@@]1(C(=O)O)C[C@@H]1c1ccccc1)c1ccccc1 | x | -11%[10 µM] | x | x | x
Cc1ccc(C2C3=C(CC(C)(C)CC3=O)NC3=C2C(=O)c2ccccc23)cc1 (stereo not given) | u | -9%[10 µM] | u | -3% | 7%
c1ccc(-c2nc3nonc3nc2-c2ccccc2)cc1 | -17% | -140% | -4% | 3.2µM* | 6%
Cc1ncc(CO)c(/C=N/NC(=S)Nc2ccc(Cl)c(Cl)c2)c1O | 25µM*[quencher] | -121% | u | u | -3%
Cc1cc(C(=O)CSc2nc(N)cc(=O)[nH]2)c(C)n1CCc1ccc(F)cc1 | -20% | -48% | u | u | -11%
CCCCOc1ccc2c(c1)C(=O)c1cc(O)ccc1-2 | 14µM*[quencher] | -14%[10 µM] | 11µM* | 21%[9.22 µM] | u
Clc1cc2c(c(CSC3=NCN(CC4CC4)CN3)c1)OCOC2 | x | 17%[10 µM] | x | x | x
Cc1cccc(C(c2sc3nc(-c4ccco4)nn3c2O)N2CCN(Cc3ccccc3)CC2)c1 (stereo not given) | -15% | x | -12% | x | -11%
C/C=C\C1=C(CO)[C@H](O)[C@H]2O[C@H]2[C@H]1O | -9%[11.6 µM] | -9%[10 µM] | -6%[11.5 µM] | x | -11%[11.6 µM]
N/N=C1/c2ccccc2N[C@H]1OC(=O)Nc1ccccc1 | x | -4%[10 µM] | x | x | x
CCN(CC)S(=O)(=O)c1nnc(NC(=O)COc2ccccc2F)s1 | u | x | u | x | -6%
O=c1c2ccccc2nc2ccc(NCc3ccco3)nn12 | -22% | -64% | 18µM* | u | 22µM*
COc1cc(-c2nc3nc[nH]n3c2Nc2ccc(C(C)C)cc2)ccc1O | u | x | 25µM* | x | u
CC(=O)SC1CC2=CC(=O)CC[C@]2(C)C2CC[C@@]3(C)[C@@H](CC[C@@]34CCC(=O)O4)C12 (stereo not given in full) | -25% | x | -18% | x | -12%
CCOC(=O)Cc1ccc(NC(=O)N(Cc2ccc(OC)cc2)C2CCN(C(C)=O)CC2)cc1 | -5% | x | -1% | x | -4%
O=C(O)c1cc(N(Cc2ccccc2O)Cc2cc(O)ccc2O)ccc1O | u | -61% | 18µM* | x | -6%
Cc1ccc(C2=NN=C(NC(=O)CSc3nncn3C)SC2)cc1 | -18% | -6%[10 µM] | 22µM* | 10%[9.22 µM] | u
COc1cccc(NC(=O)c2ccc(-c3ccc([N+](=O)[O-])cc3)o2)c1 | u | 1%[10 µM] | u | -11%[9.22 µM] | 15%
